Shown are actives, neighbours in structure and some others; about 3.4% of the full set was active somewhere.
GPR151 activ = activators of human GPR151, primary screen, cell-based, PathHunter beta-arrestin, luminescence; activation, % at 11.2 µM; G-protein coupled receptor 151 (Homo sapiens), Q8TDV0; AID 1508602, 2020; actives 1% (n = 650,000); PathHunter beta-arrestin GPR151 cells; in the data active means activation above about 4.9%;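 further: 0% = median of compound wells and 100% = cells with positive control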
FBW7 act = FBW7 E3 ligase activators, primary screen, biochemical, AlphaScreen, human. F-box/WD repeat-containing protein 7 (Homo sapiens), Q969H0. AlphaScreen FBW7–phospho-cyclin E peptide binding, activator screen. actives 0.13% (n = 650,000). AID 1259310, 2017. normalized activity (activation), % at 26.1 µM; in the data active means normalized activity above about 1.9%;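 further: purified mutant Fbw7 with reduced substrate affinity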
Target sequence (Q969H0 whole entry, looked up): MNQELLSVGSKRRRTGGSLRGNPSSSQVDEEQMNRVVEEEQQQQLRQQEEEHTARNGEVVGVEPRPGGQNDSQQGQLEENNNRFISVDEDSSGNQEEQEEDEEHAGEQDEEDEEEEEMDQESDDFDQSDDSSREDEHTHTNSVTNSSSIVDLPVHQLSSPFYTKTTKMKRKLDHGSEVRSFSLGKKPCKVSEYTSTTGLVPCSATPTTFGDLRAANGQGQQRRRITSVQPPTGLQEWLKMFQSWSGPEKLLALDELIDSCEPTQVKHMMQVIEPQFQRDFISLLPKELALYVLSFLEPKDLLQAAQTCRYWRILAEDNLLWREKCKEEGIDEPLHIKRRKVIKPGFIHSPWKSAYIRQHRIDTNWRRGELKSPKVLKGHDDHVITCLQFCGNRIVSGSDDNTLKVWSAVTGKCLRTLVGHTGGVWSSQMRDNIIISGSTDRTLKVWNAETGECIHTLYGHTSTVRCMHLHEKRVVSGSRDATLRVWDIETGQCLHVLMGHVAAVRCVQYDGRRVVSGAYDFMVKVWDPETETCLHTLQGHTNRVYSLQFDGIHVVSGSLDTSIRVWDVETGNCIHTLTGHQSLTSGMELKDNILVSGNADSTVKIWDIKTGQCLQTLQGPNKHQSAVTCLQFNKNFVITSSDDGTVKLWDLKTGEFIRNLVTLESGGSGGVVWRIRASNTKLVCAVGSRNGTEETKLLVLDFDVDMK
TEAD-YAP block = TEAD-YAP interaction inhibition, primary screen, TEAD-YAP interaction inhibitor project, luminescence, HEK-TIYL cells. inhibition, % at 9.12 µM. TEAD-Gal4/YAP UAS-luciferase luminescence. actives 1.4% (n = 640,000); in the data active means inhibition above about 32%;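 further: 0% = median of test compound wells and 100% = reference inhibitor wells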
MITF primary = MITF inhibitors, primary screen, biochemical, AlphaScreen, human | Microphthalmia-associated transcription factor (Homo sapiens), O75030 | AlphaScreen MITF homodimerization, bead proximity signal | inhibition, % at 2.6 µM | actives 0.91% (n = 650,000); in the data active means inhibition above about 50%;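 further: 0% = vehicle wells with protein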
Starred values were filed as active, the others as inactive.

Results for Cc1ccc(-c2noc(CCC(=O)NC3CCCC3)n2)cc1 ?
GPR151 activ: -2; FBW7 act: 1; TEAD-YAP block: -1; MITF primary: 31

Results for NS(=O)(=O)c1cccc(NS(=O)(=O)c2cccc([N+](=O)[O-])c2)c1 ?
GPR151 activ: 1; FBW7 act: 4.6*; TEAD-YAP block: -9; MITF primary: -3

How did COc1cccc(C2=N/C(=C\c3cc(Br)ccc3OC)C(=O)O2)c1 do in these assays?
GPR151 activ: 1; FBW7 act: 0; TEAD-YAP block: 1; MITF primary: 7

Results for CCc1ccc(/C=C/c2c([N+](=O)[O-])c(=O)n(C)c(=O)n2C)cc1 ?
GPR151 activ: 0; FBW7 act: 0; TEAD-YAP block: 44*; MITF primary: 4

What do the screens show for `N#C/C(=N/Nc1cccc(C(F)(F)F)c1)C(N)=S`?
GPR151 activ: 0; FBW7 act: 0; TEAD-YAP block: 47*; MITF primary: -2

How did COC1CC(NC(=O)c2cnc(N3CCN(c4ncccn4)CC3)c3ccccc23)CC(OC)C1OC (centres undefined) do in these assays?
GPR151 activ: 2; FBW7 act: 0; TEAD-YAP block: 72*; MITF primary: -3

Results for CC(C)n1c(-c2cccs2)nc2c(NCc3cccc(C(F)(F)F)c3)ncnc21 ?
GPR151 activ: 3; FBW7 act: 0; TEAD-YAP block: 1; MITF primary: -13

Results for CCN(CC)c1ccc(/C=c2/sc3nc4ccccc4n3c2=O)cc1 ?
GPR151 activ: 0; FBW7 act: 0; TEAD-YAP block: 46*; MITF primary: 16

Results for COc1ccc(-n2nc(C(=O)NCC(=O)Nc3ccc(F)cc3)c3ccccc3c2=O)cc1OC ?
GPR151 activ: 1; FBW7 act: 0; TEAD-YAP block: 17; MITF primary: -8

How did Cc1csc(NC(=O)C(Cc2c[nH]c3ccccc23)NC(=O)OC(C)(C)C)n1 (centres undefined) do in these assays?
GPR151 activ: -1; FBW7 act: 0; TEAD-YAP block: 41*; MITF primary: 12

How did Cc1cc(Br)ccc1NC(=O)Cn1cnc2ccccc2c1=O do in these assays?
GPR151 activ: 0; FBW7 act: 0; TEAD-YAP block: -4; MITF primary: 15

What do the screens show for `CCN(CC)S(=O)(=O)c1cc(C(=O)Oc2cccc(NC(=O)c3ccccc3Cl)c2)ccc1C`?
GPR151 activ: 0; FBW7 act: 0; TEAD-YAP block: 55*; MITF primary: 4

What do the screens show for `CCCc1cc(N2CCN(c3ccc(C(C)=O)cc3)CC2)n2cnnc2n1`?
GPR151 activ: -1; FBW7 act: 0; TEAD-YAP block: 42*; MITF primary: 5

Results for CC1CCc2c(sc(NC(=O)c3cccs3)c2C(=O)O)C1 (centres undefined) ?
GPR151 activ: 1; FBW7 act: 0; TEAD-YAP block: 61*; MITF primary: 1

Results for N#Cc1cc([N+](=O)[O-])ccc1Sc1nnnn1-c1ccccc1 ?
GPR151 activ: 1; FBW7 act: 0; TEAD-YAP block: 46*; MITF primary: 6

How did CC(N)C(=O)Nc1ccccc1-c1ccccc1 (centres undefined) do in these assays?
GPR151 activ: 0; FBW7 act: 0; TEAD-YAP block: 2; MITF primary: 7

How did CNC(=O)c1ccccc1Nc1nc(Nc2ccc(-n3cnc(N4CCOCC4)n3)cc2)ncc1Cl do in these assays?
GPR151 activ: 1; FBW7 act: 0; TEAD-YAP block: 31; MITF primary: 20

Results for OCC1CCCN1c1nc(NCCc2ccc(O)cc2)c2ncn(-c3ccccc3)c2n1 (centres undefined) ?
GPR151 activ: -1; FBW7 act: 0; TEAD-YAP block: 43*; MITF primary: 3

What do the screens show for `CCN(CC)CCCNCC(=O)N1c2ccccc2Sc2ccccc21`?
GPR151 activ: -2; FBW7 act: 0; TEAD-YAP block: 40*; MITF primary: 8

How did Cc1c(C(=O)Nc2ccc3oc(-c4cccnc4)nc3c2)sc2ccccc12 do in these assays?
GPR151 activ: -2; FBW7 act: 0; TEAD-YAP block: -14; MITF primary: 6

What do the screens show for `CCCS(=O)(=O)N1CCN(Cc2ccc(OC)c(Br)c2)CC1`?
GPR151 activ: 1; FBW7 act: 0; TEAD-YAP block: 6; MITF primary: 11
